# Experimental data reported in PubChem BioAssay (NCATS).
# Records with an inconclusive call do not appear. Values without a mark were called inactive. Activity calls are given as the source filed them. Calls come from the whole dose curve; as a rule, active = well fitted inhibition curve with a large enough effect; inconclusive = small, poorly fitted or top-dose-only effect; inactive = flat fitted curve, though single readings scatter.
# Target: Phospholipid hydroperoxide glutathione peroxidase GPX4 (Homo sapiens) (UniProt P36969)
# Sequence (P36969 whole entry, looked up): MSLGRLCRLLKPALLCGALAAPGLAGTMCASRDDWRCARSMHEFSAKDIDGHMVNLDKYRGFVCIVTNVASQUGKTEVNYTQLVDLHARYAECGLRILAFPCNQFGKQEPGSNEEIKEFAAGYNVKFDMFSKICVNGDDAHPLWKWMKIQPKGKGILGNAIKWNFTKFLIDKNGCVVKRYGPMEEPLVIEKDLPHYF
# Assay: Primary qHTS Assay for Inhibitors of Recombinant Selenoprotein Glutathione Peroxidase 4 (GPX4) (AID 1845192); note: nearly all actives have a fitted effect of over 65% in size
# Settings: recombinant GPX4, GR-coupled NADPH fluorescence, 15 min; series mostly up to 50 µM; activity change, negative = inhibition: at the top concentration
# Procedure, shortened: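 qHTS, GR-coupled: GPX4 200 nM + cpd 30 min RT → GSH 1 mM, NADPH 0.5 mM, GR 100 nM → CHP 0.5 mM start; fluor 340/450 at t0 and t15 min; no-enzyme wells as control.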
# % is set by controls: 0 for no effect and ±100 for the full control effect.
Structure (SMILES),outcome,"activity change, negative = inhibition"
NC1=NCC2c3ccccc3Cc3ccccc3N12 (stereo not drawn),inactive,
Cc1ccc(Cl)c(Nc2ccccc2C(=O)O)c1Cl,inactive,
NC(N)=NC(=O)Cc1c(Cl)cccc1Cl,inactive,
CNCCC(Oc1ccccc1OC)c1ccccc1 (stereo not drawn),,-12%
C[N+](C)(C)CCOC(N)=O,inactive,
CCC(=O)c1ccc2c(c1)N(CCCN(C)C)c1ccccc1S2,inactive,
CCc1c(C)[nH]c2c1C(=O)C(CN1CCOCC1)CC2 (stereo not drawn),inactive,
CNCCCN1c2ccccc2CCc2ccccc21,inactive,
CN1CCN(C2=Nc3ccccc3Oc3ccc(Cl)cc32)CC1,inactive,
CCNC(=O)N1CCN(CCCC(c2ccc(F)cc2)c2ccc(F)cc2)CC1,,3.77%
OCCN1CCN(CCCN2c3ccccc3C=Cc3ccccc32)CC1,inactive,
Cc1ccc(/C(=C\CN2CCCC2)c2ccccn2)cc1,inactive,
Cc1nnc(SCC2=C(C(=O)O)N3C(=O)[C@@H](NC(=O)Cn4cnnn4)[C@H]3SC2)s1,inactive,
CCN(CC)CCOCCOC(=O)C1(c2ccccc2)CCCC1,inactive,
CC(C)(C)NCC(O)c1cc(O)cc(O)c1 (stereo not drawn),inactive,
COc1ccc2c(c1OC)C(=O)O[C@@H]2[C@H]1c2c(cc3c(c2OC)OCO3)CCN1C,inactive,
CN(C)CCCN1c2ccccc2Sc2ccccc21,inactive,
CCN(CC)CCCN(c1ccccc1)C1Cc2ccccc2C1,inactive,
CCCOc1ccccc1-c1nc2n[nH]nc2c(=O)[nH]1,inactive,
O=C(O)CN(CCN(CC(=O)O)CC(=O)O)CCN(CC(=O)O)CC(=O)O,inactive,
CN1CCN(CC(=O)N2c3ccccc3C(=O)Nc3cccnc32)CC1,inactive [at 4.52 µM],
c1cc(CN2CCCCC2)cc(OCCCNc2nc3ccccc3s2)c1,inactive,
CN(C)CC[C@@H](c1ccc(Br)cc1)c1ccccn1,inactive,
CCc1cccc(N(C)C(N)=Nc2cccc3ccccc23)c1,inactive,
CCCN1C[C@H](CSC)C[C@@H]2c3cccc4[nH]cc(c34)C[C@H]21,inactive,
CN1C[C@H](C(=O)N[C@]2(C)O[C@@]3(O)[C@@H]4CCCN4C(=O)[C@H](Cc4ccccc4)N3C2=O)C[C@@H]2c3cccc4[nH]cc(c34)C[C@H]21,inactive,
COC(=O)C1=C(C)NC(C)=C(C(=O)OC(C)(C)CN(C)CCC(c2ccccc2)c2ccccc2)C1c1cccc([N+](=O)[O-])c1 (stereo not drawn),inactive,
Fc1ccc(C(c2ccc(F)cc2)N2CCN(C/C=C/c3ccccc3)CC2)cc1,inactive,
